# Laboratory results reported in PubChem BioAssay AID2162 (National Center for Advancing Translational Sciences (NCATS), 2009).
# Inconclusive results are not listed. Activity calls are given as the source filed them. Calls follow the shape of the dose curve; as a rule, active = well fitted inhibition curve with a large enough effect; inconclusive = small, poorly fitted or top-dose-only effect; inactive = flat fitted curve, though single readings scatter.
# Molecular target: Polyunsaturated fatty acid lipoxygenase ALOX12 (Homo sapiens) (UniProt P18054)
# Experiment: Confirmation qHTS Assay for Inhibitors of 12-hLO (12-human lipoxygenase)
# Details: purified 12-hLO, xylenol orange absorbance; activity change, negative = inhibition: active compounds read low
# Description: Assay Provider: Holman, T.R., University of California, Santa Cruz Screening Center PI: Austin, Christopher P. Screening Center: NIH Chemical Genomics Center Human lipoxygenase 12hLO is a member of the closely related lipoxygenase family of enzymes which catalyze the site-specific oxidation of arachidonic acid to various hormone precursor molecules and as such is a candidate for drug development in a variety of disease areas, such as cancer and inflammation. Inhibition of 12hLO activity was screened by utilizing arachidonic acid as a substrate. The extent of hydroperoxide product formation was measured by a secondary chromogenic reaction in which xylenol orange (XO, Sigma-Aldrich, cat. number 39,818-7) reacts with the ferric ions produced from the reaction between the hydroperoxide and ferrous ions. The Fe(III)-XO complex is characterized with red-shifted absorbance at 560 nm. A purified preparation of human 12hLO was supplied by Professor Ted Holman, University of California, Santa Cruz. This assay includes some confirmation and follow-up compounds for related primary screening assay AID 1452.
# Assay Protocol: Buffer: 25 mM Hepes pH 7.0, 0.01% Triton X-100. Reagents/Controls: Buffer in columns 3 and 4 as negative control (no enzyme). Substrate solution: 40 uM arachidonic acid (Sigma-Aldrich, St. Louis, MO) final concentration dispensed throughout the plate. Enzyme: 150 nM 12hLO final concentration in columns 1, 2, 5-48. Column 1 is neutral (100% activity). Column 2 contained pin-transferred titration of NDGA (nordihidroguaiaretic acid, Sigma-Aldrich, N 5023, top concentration 20 mM in DMSO, then 1:3 dilution in duplicate). (Dilution factor: 23 nL into 4 uL.) Chromogenic detection reagent (divalent iron/xylenol orange, Fe-XO): 200 uM xylenol orange plus 300 uM ferrous ammonium sulfate prepared freshly in 50 mM sulfuric acid. Assay Steps: Three uL of enzyme were dispensed to 1536-well Greiner black clear bottom plates. Compounds and controls (23 nL) were transferred via Kalypsys PinTool. The plates were incubated for 15 min at room temperature, and then 1 uL of substrate solution was added to start the reaction. After room temperature incubation for 30 minutes, 4 uL of Fe-XO solution was added to each well and the plates were incubated for 30 min. The absorbance at 405 and 573 nm were measured using ViewLux (Perkin-Elmer) High-throughput CCD imager and absorbance protocol settings. The 573-to-405 absorbance ratio was used to compute reaction progress.
# Polyunsaturated fatty acid lipoxygenase ALOX12 (Homo sapiens), sequence (P18054 whole entry, looked up): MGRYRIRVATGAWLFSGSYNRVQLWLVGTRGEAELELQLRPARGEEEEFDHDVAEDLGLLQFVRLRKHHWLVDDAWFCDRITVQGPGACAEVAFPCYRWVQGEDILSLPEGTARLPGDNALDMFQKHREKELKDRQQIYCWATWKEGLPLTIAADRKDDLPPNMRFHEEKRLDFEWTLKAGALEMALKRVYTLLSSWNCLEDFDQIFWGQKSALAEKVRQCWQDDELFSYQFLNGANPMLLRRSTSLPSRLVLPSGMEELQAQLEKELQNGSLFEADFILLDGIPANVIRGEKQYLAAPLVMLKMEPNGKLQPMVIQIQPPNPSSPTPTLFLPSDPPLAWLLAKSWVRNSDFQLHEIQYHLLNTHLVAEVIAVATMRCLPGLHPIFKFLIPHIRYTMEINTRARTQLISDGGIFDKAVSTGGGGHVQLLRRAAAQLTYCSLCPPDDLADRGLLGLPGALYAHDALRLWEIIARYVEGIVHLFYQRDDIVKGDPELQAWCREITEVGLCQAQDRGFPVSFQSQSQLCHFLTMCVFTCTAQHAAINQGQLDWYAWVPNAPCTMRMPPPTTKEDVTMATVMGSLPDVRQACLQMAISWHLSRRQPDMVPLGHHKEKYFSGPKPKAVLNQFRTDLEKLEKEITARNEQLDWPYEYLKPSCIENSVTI
Compound,"activity change, negative = inhibition",Potency
Cc1csc(-c2coc3cc(O)cc(C)c3c2=O)n1,-12.2% (inactive),
c1csc(C2Nc3cccc4cccc(c34)N2)c1,,15.8 µM (active)
Nc1cc(-c2ccncc2)c[nH]c1=O,-18.7% (inactive),
Cc1cc(Nc2nnnn2-c2ccccc2)n(-c2ccc(Cl)cc2)n1,-12.4% (inactive),
COc1ccc(C(C[N+](=O)[O-])c2c(-c3ccccc3)cc3ccccn23)c(OC)c1 (stereo not given),-14.8% (inactive),
CCCC(=O)NC(c1ccco1)c1cc(Cl)c2cccnc2c1O (stereo not given),,2.82 µM (active)
COCCSc1ccccc1C(=O)NCc1ccco1,-7.73% (inactive),
CN(C)c1ccc(C(=O)OCC#CCSc2nnc(-c3cccc4ccccc34)o2)cc1,-12.9% (inactive),
CCC(=O)NC(c1cccc(C)c1)c1cc(Cl)c2cccnc2c1O (stereo not given),,39.8 µM (active)
Oc1ccc(CNc2ccccc2)c2cccnc12,,11.2 µM (active)
CC(=O)NCCNc1ncncc1-c1ccc(N(C)C)cc1,-13.5% (inactive),
CCC(=O)NC(c1cccs1)c1cc(Cl)c2cccnc2c1O (stereo not given),,7.94 µM (active)
O=C(c1ccncc1)N1CCC2(CCCN(Cc3nccs3)C2)CC1,-1.82% (inactive),
O=c1c(-c2ccc3c(c2)OCCO3)coc2cc(O)cc(O)c12,-27% (inactive),
CCC(=O)NC(c1ccco1)c1cc(Cl)c2cccnc2c1O (stereo not given),,5.01 µM (active)
Cc1ccc(-c2ccc(/C=C3\C(=O)ON=C3c3ccccc3)o2)c([N+](=O)[O-])c1,,4.47 µM (active)
CCC(=O)NC(c1ccc(F)cc1)c1cc(Cl)c2cccnc2c1O (stereo not given),,15.8 µM (active)
Oc1ccc2ccccc2c1CNc1cnc2ccccc2c1,,5.01 µM (active)
COc1ccccc1C(=O)OCC#CCSc1nnc(-c2cccc3ccccc23)o1,-4.87% (inactive),
N#Cc1nc(-c2ccc(OCc3ccc(Cl)cc3)cc2)oc1N1CCC(C(N)=O)CC1,-12.9% (inactive),

Compound,"activity change, negative = inhibition",Potency
Clc1ccc(-c2nnc(C3CCCCC3)o2)cc1,-9.47% (inactive),
O=C(Nc1nnc(-c2ccccc2)o1)c1ccc(Cl)cc1,,4.47 µM (active)
Oc1ccccc1C1Nc2cccc3cccc(c23)N1,,39.8 µM (active)
CCCCn1c(NC(C)=O)c(C#N)c2nc3ccccc3nc21,-16% (inactive),
O=C(OCC#CCSc1nnc(-c2cccc3ccccc23)o1)c1ccc(Cl)cc1,-7.17% (inactive),
CNc1oc(-c2cccc3ccccc23)nc1C#N,,4.47 µM (active)
CCC(=O)NC(c1ccc2c(c1)OCO2)c1cc(Cl)c2cccnc2c1O (stereo not given),,25.1 µM (active)
Cc1c(N/C=C/C(=O)c2cccs2)c(=O)n(-c2ccccc2)n1C,-11.2% (inactive),
CCOc1cc(-c2cc(-c3ccc(N)cc3)nc(N)c2C#N)ccc1O,-26.8% (inactive),
COc1ccc(OC)c(NC(=O)NC2(C(F)(F)F)Oc3ccccc3O2)c1,-12.7% (inactive),
CCC(=O)N(Cc1cc(=O)[nH]c2ccccc12)C1CCCCC1,3.25% (inactive),
O=C(Nc1nc2n(n1)C(c1ccccc1)CC(c1ccc(Cl)cc1)N2)c1ccco1 (stereo not given),,14.1 µM (active)
O=C(OCC#CCSc1nnc(-c2cccc3ccccc23)o1)c1ccc2ccccc2c1,-5.58% (inactive),
O=C(NCC#CCSc1nnc(-c2cccc3ccccc23)o1)c1cccs1,-3.59% (inactive),
COC(=O)c1ccc2c(c1)C(=O)N(C1CCCCC1)C2=O,-2.91% (inactive),
O=C1C2C3CCCC3=C3CCCC3C2C(=O)N1c1cccc(Cl)c1 (stereo not given),-9.6% (inactive),
CCC(=O)NC(c1cccs1)c1cc([N+](=O)[O-])c2cccnc2c1O (stereo not given),,7.94 µM (active)
CN(C)CCC(=O)c1ccc(Cl)cc1,-17.8% (inactive),
CC(=O)N1CCN(c2ccc(NCc3ccc(C)cc3)cc2)CC1,,22.4 µM (active)
CN(C)c1oc(-c2ccc(OCc3ccccc3)cc2)nc1C#N,-20.4% (inactive),
